# Assay outcomes from PubChem.
# DT40 TDP1 no CPT: qHTS for Inhibitors of human tyrosyl-DNA phosphodiesterase 1 (TDP1): qHTS in cells in absence of CPT; DT40 Tdp1-/- hTDP1 cells, no CPT, ATP luminescence, 48 h; Potency, µM (highest dose often 46.2 µM), usual class: inhibitors; 15% of 420,000 active; AID 686978, 2013; note: nearly all actives have a fitted effect of over 55% in size
#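 Readout: luminescence from CellTiter-Glo after 30 min in the dark at RT. Cells: DT40 Tdp1-/- with stable hTDP1, 400/well. Exposure: compounds alone, ≥48 hr, 37 °C.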
# DT40 TDP1 CPT: growth inhibition of DT40 Tdp1-/-;hTDP1 cells with camptothecin (screen for TDP1 inhibitors) | chicken DT40 Tdp1-/-;hTDP1 cells + 20 nM CPT, ATP luminescence, 48 h | Potency, µM (titrated, usually from 46.2 µM), most hits filed as inhibitors | 12% of 420,000 active | AID 686979; note: nearly all actives have a fitted effect of over 55% in size
#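 Chicken DT40 Tdp1-/- cells stably complemented with human TDP1 were seeded at 400 cells/well in medium containing 20 nM camptothecin, exposed to pin-transferred compounds, and grown at 37 °C for at least 48 hr. Viability was read as ATP luminescence.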
# IL-1B inflam inh: inflammasome signaling inhibition, IL-1 beta readout. THP-1 LPS/ATP IL-1B secretion, AlphaLISA, 16 h; stronger effect = lower value. activity change, % at 57.5 µM. 4.7% of 360,000 active; in the data active = activity change below about -50%; inconclusive = mostly about -30% to -49%
#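 THP-1 cells pretreated 1 hr with compounds (up to 57.5 uM final), then stimulated with LPS (250 ng/mL final) plus ATP (1.25 mM final); secreted IL-1B measured by AlphaLISA after 16 hr, decreased signal indicating inhibition.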
# TDP1 inh: TDP1 (human) enzyme inhibition; Potency, µM (highest dose often 130 µM), most hits filed as inhibitors; recombinant TDP1, AlphaScreen DNA substrate cleavage; 0.28% of 350,000 active; Q9NUW8; AID 485290; note: nearly all actives have a fitted effect of over 40% in size
# Target sequence (Q9NUW8 whole entry, looked up): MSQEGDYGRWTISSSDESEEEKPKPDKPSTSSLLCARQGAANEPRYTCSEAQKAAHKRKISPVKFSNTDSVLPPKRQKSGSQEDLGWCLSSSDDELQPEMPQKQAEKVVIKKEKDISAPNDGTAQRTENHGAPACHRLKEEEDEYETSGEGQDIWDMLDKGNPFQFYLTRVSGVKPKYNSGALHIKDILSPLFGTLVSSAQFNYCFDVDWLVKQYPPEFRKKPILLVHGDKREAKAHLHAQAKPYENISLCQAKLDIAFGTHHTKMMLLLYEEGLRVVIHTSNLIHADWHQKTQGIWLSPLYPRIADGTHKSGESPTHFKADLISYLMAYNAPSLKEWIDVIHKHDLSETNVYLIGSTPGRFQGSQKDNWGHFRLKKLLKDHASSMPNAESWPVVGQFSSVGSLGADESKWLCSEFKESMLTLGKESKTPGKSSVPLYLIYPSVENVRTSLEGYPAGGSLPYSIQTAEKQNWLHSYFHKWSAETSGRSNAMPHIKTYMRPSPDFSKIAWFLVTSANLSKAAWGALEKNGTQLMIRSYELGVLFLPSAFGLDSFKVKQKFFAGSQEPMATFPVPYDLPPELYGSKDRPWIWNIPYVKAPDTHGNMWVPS
#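 Recombinant human Tdp1 (E. coli-expressed, 1 nM final) preincubated with compounds 15 min at room temperature, then 5'-biotin/3'-phosphotyrosine-FITC DNA substrate (15 nM final) added for 5 min. AlphaScreen beads (10 ug/ml final) added 10 min; cleavage lowers signal.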
# TGFb SMAD3 inh: inhibitors of TGF-b signaling. HepG2 CAGA-GFP TGF-b/SMAD3 reporter, GFP fluorescence, 18 h; TGF-beta stimulated, 500 pg/mL final. Potency, µM (titrated, usually from 46.1 µM), hits mostly inhibitors. 1.2% of 410,000 active. AID 588855; note: nearly all actives have a fitted effect of over 65% in size
#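 HEPG2 CAGA-GFP reporter cells (1000/well, DMEM with 1% FBS) received compounds, then recombinant TGF-beta at 500 pg/mL final for 18 hours at 37 degrees C. Per-cell GFP summed per well was normalised to unstimulated and stimulated DMSO controls before curve fitting.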
# HepG2 tox: counter-screen for TGF-b inhibitors: cytotoxicity in HepG2 cells; 0.76% of 410,000 active; HepG2 CAGA-GFP viability, ATP luminescence, 18 h; AID 588856; Potency, µM (titrated, usually from 46.1 µM), hits mostly cytotoxic
#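 CellTiter-Glo luminescence gave cytotoxicity after 18 hours at 37 degrees C. The cells were HepG2 CAGA-GFP in 1% FBS DMEM, stimulated with 500 pg/mL TGF-beta after compound addition. %Activity was normalised to no-cell wells (complete cell-killing) and DMSO (no toxicity), and curves were fitted and classified.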
# Hits are given with their value; - = inactive; ? = inconclusive; . = no result given; [ ] = remark or other dose. Rows were chosen to be rich in hits. Some 18% of all compounds tested hit in one or more screens of this group. Unless noted, calls come from the whole dose curve; as a rule, active = well fitted curve in the direction sought with a large enough effect; inconclusive = small, poorly fitted or top-dose-only effect, or another doubt; inactive = no such curve, though single readings can be large; an effect the other way counts as inactive or inconclusive.
SMILES,DT40 TDP1 no CPT,DT40 TDP1 CPT,IL-1B inflam inh,TDP1 inh,TGFb SMAD3 inh,HepG2 tox
CC(C)=CCOc1cc2oc(=O)ccc2cc1O,-,?,.,-,.,.
CCN(CC(=O)Nc1ccc(OC)cc1)C(=O)c1cc(S(=O)(=O)N(C)C)ccc1N1CCCC1,-,-,-,.,-,-
O=C1C=C(Nc2ccc(Cl)cc2Cl)CC(c2ccco2)C1 (stereo not drawn),4.1µM,3.7µM,-,-,?,-
COc1cccc(NC(=O)CSc2nc3ccccc3c(=O)n2CCCC(=O)NCC2CCCO2)c1 (stereo not drawn),-,-,-,-,-,-
CCCC1CCC(c2ccc(/C(N)=N/O)cc2)CC1 (stereo not drawn),15µM,?,?,-,-,-
CCn1c2ccccc2c2nc3cc(C(=O)O)ccc3nc21,-,-,-56,-,-,-
COc1cc(OC)c(NC(=O)c2cc3ccccc3cc2O)cc1Cl,?,10µM,-78,.,?,-
CCN(CC)c1nc2ccccc2nc1C(=O)Nc1cc(OC)c(OC)c(OC)c1,13µM,16.4µM,.,-,-,-
COc1ccc(CNC(=O)C[C@H]2C[C@H](C(=O)N3CCOCC3)[C@@]3(CCC4CCCC4)c4[nH]c5cc(CCC(=O)N(C)C)ccc5c4CCN3C2=O)cc1OC,?,?,-,-,-,-
Cc1ccc(-c2nnn(CC(=O)N(c3ccccc3)C(C(=O)NC3CCCC3)c3ccncc3)n2)o1 (stereo not drawn),-,-,-,.,-,-
O=S(=O)(c1ccccc1)c1ncc(C(F)(F)F)cc1O,-,-,-,-,-,-
COc1ccc(-c2ccc(C(=O)Nc3cccc(C(F)(F)F)c3)c3occc23)c(C)c1,20.6µM,23.1µM,-,.,-,-
COc1ccc(-c2sc3cc4c(cc3c2-c2ccc(OCCN3CCCCC3)cc2)OCO4)cc1,21µM,16µM,-,-,-,-
COc1ccc(-n2nc(C(=O)NCC(=O)N3CCN(c4ccccc4F)CC3)c3ccccc3c2=O)cc1OC,13µM,?,?,.,?,-
CN(C)CCCN(Cc1ccccc1)C(=S)Nc1ccc(F)c(Cl)c1,18.4µM,-,?,-,?,-
CSC(=NS(=O)(=O)c1ccccc1)NNC(=O)c1c(-c2c(Cl)cccc2Cl)noc1C,-,-,-,.,-,-
CSCCC(NC(=O)c1ccccc1Br)C(=O)NNC(=O)C1COc2ccccc2O1 (stereo not drawn),-,-,-,.,-,-
COC(=O)c1scc(C)c1NC(=O)c1ccccc1F,-,-,-,.,-,-
Cc1cccc(Nc2nc3c(s2)CCCC3)c1,18µM,23µM,-,-,?,-
Cc1ccc(C2(CCNCc3ccc(N(C)C)cc3)CCOC(C(C)C)C2)cc1 (stereo not drawn),-,?,-97,-,?,-
COc1ccc(-c2nn(-c3ccccc3)cc2CO)cc1,?,-,-,-,-,-
Cc1ccccc1C(=O)NC(=S)Nc1cccc(NC(=O)C(C)C)c1,?,-,-,-,-,-
C/[N+]([O-])=C\c1coc2ccccc2c1=O,-,-,-,-,-,-
Cc1ccc(Nc2sc(C(=O)c3ccccc3)c(N)c2C(=O)Nc2ccc(Cl)cc2)cc1,18.4µM,?,.,-,?,-
CCC(C(=O)OC)n1nnc2sc(-c3ccccc3)cc2c1=O (stereo not drawn),15µM,?,.,-,-,-
SMILES,DT40 TDP1 no CPT,DT40 TDP1 CPT,IL-1B inflam inh,TDP1 inh,TGFb SMAD3 inh,HepG2 tox
COc1ccccc1Nc1nc(N(C)c2ccccc2)nc(N)c1[N+](=O)[O-],?,-,-,.,-,-
CC1=CC(=NOC(=O)/C=C/c2ccccc2)C=C(C)C1=O,13µM,20.6µM,-64.7,-,?,-
OC(c1ccc(F)c(F)c1)c1nc(-c2ccccc2)cs1 (stereo not drawn),?,?,-,.,-,-
CCOC(=O)c1[nH]cnc1C(=O)Nc1ccc(Cl)cc1,-,-,-,-,-,-
Cc1ccc(-n2c(SCC(=O)Nc3c(C)cccc3C)nc(O)c(C)c2=O)cc1,-,-,.,-,-,-
CCc1ccccc1NC(=O)Cn1nnc(C(=O)NCc2ccccc2Cl)c1N,-,?,.,-,-,-
CCn1cc(C(=O)NCc2ccccc2Cl)c(=O)c2cc(S(=O)(=O)N3CCCCCC3)ccc21,21µM,?,.,-,-,-
COc1cc(C(=O)Nc2ccccc2C(=O)Nc2ccccn2)cc(OC)c1OC,3.3µM,4.6µM,-,-,-,-
Cc1cccc(C)c1NC(=O)Cn1c(SCC(=O)NCc2ccccc2)nc2ccccc21,?,?,.,-,-,-
CN1C(=O)c2ccccc2Sc2ccc(NC(=O)N3CCN(c4cccc(Cl)c4)CC3)cc21,5.17µM,7.31µM,.,-,?,-
CC(=O)c1ccc(C(=O)N2CCc3c([nH]c4ccccc34)C2c2cccc(C)n2)s1 (stereo not drawn),15µM,23µM,-67,-,-,-
COc1ccc(-c2ccc(CCC(=O)O)n2CC(=O)Nc2cccc(OC)c2)cc1,-,-,-,-,-,-
Cc1ccc(C(=O)COc2ccccc2-c2ccccc2)cc1,26µM,23µM,-,?,-,-
Cc1ccc(C(=O)NC(=S)NCC2CCCO2)cc1Br (stereo not drawn),29µM,?,-,-,-,-
O=C1[C@H]2[C@@H](C(=O)N1c1cc(Cl)cc(Cl)c1)[C@]1(C(=O)Nc3ccccc31)N1CCC[C@@H]21,-,-,-,-,-,-
CN(CC(=O)Nc1ccc(Cl)c(C(F)(F)F)c1)C(=O)C1CCN(C(=O)c2ccc(Cl)cc2)CC1,?,?,?,.,?,-
CCOc1ccc(NC(=O)CN2CCCC2c2cccs2)cc1S(=O)(=O)N1CCCCC1 (stereo not drawn),15µM,15µM,-,-,?,-
CCOC(=O)c1[nH]c(C)c(CCC(=O)Nc2cc(Cl)ccc2C)c1C,-,-,.,-,-,-
N#Cc1cccc(NC(=O)c2nc(-c3ccccc3)n(-c3ccccc3)n2)c1,18µM,?,-,-,-,-
OC1c2cc(Br)ccc2N=C2CCCN21 (stereo not drawn),18µM,12µM,-97,.,?,-
COc1ccc2nc(C(F)(F)Cl)c(C#N)c(N)c2c1,?,?,-72,-,?,-
